Source: PubChem BioAssay (Tox21)
Records with an inconclusive call do not appear. The source made the active and inactive calls. Unless noted, calls follow the shape of the full dose curve.

What was measured:
[1] = Nuclear factor erythroid 2-related factor 2/antioxidant responsive element (Nrf2/ARE) small molecule agonists: qHTS cell viability counter screen in human keratinocytes (AID 1919968; active = well fitted curve in the direction sought with a large enough effect in the repeat runs; an effect the other way counts as inactive or inconclusive; also: nearly all actives have a fitted effect of over 55% in size)
Outline: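 KeratinoSens cells (HaCaT keratinocytes stably carrying an ARE-luciferase reporter) were seeded at 1,500 cells/well and rested 5 h at 37 C/5% CO2. They were then exposed to compounds in DMSO for 23 h. Viability was read by CellTiter-Fluor fluorescence after 1 h.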

[2] = Nuclear factor erythroid 2-related factor 2/antioxidant responsive element (Nrf2/ARE) small molecule agonists: luciferase reporter gene qHTS assay in human keratinocytes (AID 1919969); also: nearly all actives have a fitted effect of over 35% in size
[3] = molecular target: Gonadotropin-releasing hormone receptor (Homo sapiens) (UniProt P30968); assay: Human gonadotropin-releasing hormone receptor (GnRHR) small molecule agonists, calcium flux assay in GnRHR-HEK293 cells (AID 1920063); also: nearly all actives have a fitted effect of over 35% in size
Outline: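 HEK293 cells stably expressing human GnRHR were plated 18 h at 37 °C, loaded with calcium dye 1 h at 37 °C, then given compound in agonist mode; fluorescence (Ex/Em 480/540) read kinetically for 3 min at 1 s intervals.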

[4] = molecular target: KiSS-1 receptor (Homo sapiens) (UniProt Q969F8); assay: Human kisspeptin (KISS1R) small molecule agonists, calcium flux assay in KISS1R-HEK293 cells (AID 1920064; active = well fitted curve in the direction sought with a large enough effect in the repeat runs; an effect the other way counts as inactive or inconclusive)
Outline: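 HEK293 cells stably expressing human KISS1R were plated 18 h at 37 °C, loaded with calcium dye for 1 h at 37 °C, then given compound by pin tool. Fluorescence (Ex/Em 480/540) was read kinetically for 3 min.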

[5] = G protein-coupled receptor (GPCR) small molecule agonists, calcium flux assay: HEK293 wild type cell line counter screen (AID 1920065)
Outline: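 Cells were plated and cultured 18 h at 37 C/5% CO2, then loaded with calcium dye for 1 h at 37 C. Compounds in DMSO were pin-transferred in agonist mode, and fluorescence (Ex/Em 480/540) was read kinetically for 3 min at 1 s intervals.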

[6] = p53 small molecule agonists, cell-based qHTS assay with human liver microsomes (AID 1963577)
Outline: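 p53RE-bla cells, 4,000/well, compound added after 5 h, with human liver microsomes 0.5 mg/mL and NADPH 0.5 mg/mL final; 16 h at 37 C, then LiveBLAzer 2 h RT, fluorescence.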

[7] = p53 small molecule agonists, cell-based qHTS assay with rat liver microsomes (AID 1963578)
Outline: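 p53RE-bla cells, 4,000/well, pre-incubated 5 h, then given compounds plus rat liver microsomes (0.5 mg/mL final) and NADPH (0.5 mg/mL final). Incubation 16 h at 37 C; beta-lactamase reporter read by LiveBLAzer fluorescence after 2 h at room temperature.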

[8] = p53 small molecule agonists, cell-based qHTS assay with human liver microsomes: qHTS cell viability counter screen (AID 1963579); also: nearly all actives have a fitted effect of over 45% in size
Outline: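 p53RE-bla cells, 4,000/well, dosed 5 hours after plating, with human liver microsomes (0.5 mg/mL final) plus NADPH (0.5 mg/mL final), 16 hours at 37 C. Viability read as CellTiter-Glo luminescence after 30 min at room temperature.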

[9] = p53 small molecule agonists, cell-based qHTS assay with rat liver microsomes: qHTS cell viability counter screen (AID 1963580); also: nearly all actives have a fitted effect of over 45% in size
Outline: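 p53RE-bla HCT-116 cells (4,000/well) rested 5 h at 37 C, then given Tox21 compounds in DMSO with rat liver microsomes (0.5 mg/mL final) plus NADPH (0.5 mg/mL final) for 16 h at 37 C. Viability read by CellTiter-Glo luminescence after 30 min at room temperature.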

[10] = p53 small molecule agonists, cell-based qHTS assay: qHTS cell viability counter screen (AID 1963581); also: nearly all actives have a fitted effect of over 45% in size
Outline: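 p53RE-bla HCT-116 cells were exposed to compounds for 16 h at 37 C; after the beta-lactamase FRET read in the same wells, CellTiter-Glo was added and luminescence (intracellular ATP) read after 30 min at room temperature.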

[11] = p53 small molecule agonists, cell-based qHTS assay (AID 1963582; active = well fitted activation curve with a large enough effect in the signal ratio in the repeat runs, not every such curve was filed as active; the % refers to the signal ratio)
Outline: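 p53RE-bla beta-lactamase reporter cells rested 5 h at 37 C/5% CO2, then received compounds in DMSO by pin transfer and were incubated 16 h at 37 C. LiveBLAzer B/G FRET substrate was loaded for 2 h at room temperature before fluorescence reading.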

[12] = molecular target: 5-hydroxytryptamine receptor 2A (Homo sapiens) (UniProt P28223); assay: 5-hydroxytryptamine receptor 2A (HTR2A) small molecule antagonists, cell-based qHTS assay (AID 1963586); also: nearly all actives have a fitted effect of over 45% in size
Outline: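 Antagonist-mode intracellular calcium assay: DOI (4 nM) added after 5 min compound pre-incubation at room temperature to dye-loaded HTR2A-CHO cells. Fluorescence followed for 3 min, sampled every second.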

[13] = molecular target: 5-hydroxytryptamine receptor 2A (Homo sapiens) (UniProt P28223); assay: 5-hydroxytryptamine receptor 2A (HTR2A) small molecule agonists, cell-based qHTS assay (AID 1963587); also: nearly all actives have a fitted effect of over 30% in size
Outline: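 HTR2A-CHO cells, plated 18 h at 37 C/5% CO2, dye-loaded 1 h at 37 C; compounds in DMSO added by pin tool (agonist mode). Intracellular calcium flux read as kinetic fluorescence on FDSS over 2 min at 1 s intervals.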

[14] = molecular target: Muscarinic acetylcholine receptor M1 (Homo sapiens) (UniProt P11229); assay: Cholinergic receptor muscarinic 1 (CHRM1) small molecule antagonists, cell-based qHTS assay (AID 1963588); also: nearly all actives have a fitted effect of over 40% in size
Outline: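 CHRM1-CHO calcium-flux assay, antagonist mode. Cells were seeded 18 h, dye-loaded 1 h at 37 C and given compound for 5 min at RT, then acetylcholine was added at 50nM. FDSS fluorescence was read 3 min; 15 concentrations, three runs.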

[15] = molecular target: Muscarinic acetylcholine receptor M1 (Homo sapiens) (UniProt P11229); assay: Cholinergic receptor muscarinic 1 (CHRM1) small molecule agonists, cell-based qHTS assay (AID 1963589); also: nearly all actives have a fitted effect of over 35% in size
Outline: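 CHO cells stably expressing human CHRM1, seeded 18 h at 37 C/5% CO2, dye-loaded 1 h at 37 C, then given compound in agonist mode; intracellular calcium fluorescence read kinetically at 1 s intervals. Fifteen concentrations, three independent runs.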

[16] = cAMP Responsive Elements (CRE) small molecule agonists, cell-based qHTS assay (AID 1963590)
Outline: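 CRE-bla HEK 293T cells in DMEM with 10% dialyzed FBS, NEAA, pyruvate and 25 mM HEPES were plated 18 h at 37 C/5% CO2, then exposed to compounds in DMSO for 3 h before LiveBLAzer B/G FRET substrate addition.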

[17] = cAMP Responsive Elements (CRE) small molecule antagonists, cell-based qHTS assay (AID 1963591; active = well fitted inhibition curve with a large enough effect in the signal ratio in the repeat runs, not every such curve was filed as active; the % refers to the signal ratio)
Outline: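 CRE-bla HEK293T cells were plated 18 h at 37 °C/5% CO2, pinned with compound in DMSO, then stimulated with NKH477 at 0.25 uM final for 3 h. LiveBLAzer B/G FRET substrate was added and plates incubated 2 h at room temperature.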

[18] = molecular target: Beta-2 adrenergic receptor (Homo sapiens) (UniProt P07550); assay: Adrenergic beta2 receptor (ADRB2) small molecule antagonists, cell-based qHTS assay (AID 1963592); also: series mostly up to about 92 µM; nearly all actives have a fitted effect of over 50% in size
Outline: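 Cells (CHO, stable ADRB2 overexpression) incubated 18-20hr at 37C; compounds added from DMSO; agonist mix (1nM isoproterenol, 100uM IBMX, 25uM Ro-20-1724) added; 0.5hr RT; d2-cAMP and anti-cAMP-cryptate added; 1hr RT; 665/615 nm read.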

[19] = molecular target: D(2) dopamine receptor (Homo sapiens) (UniProt P14416); assay: Dopamine D2 receptor (DRD2) small molecule agonists, cell-based qHTS assay (AID 1963594); also: nearly all actives have a fitted effect of over 35% in size
Outline: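 HEK293 cells stably expressing DRD2 were cultured 24 h at 37 C, then given Ro20-1724 (0.1 mM final) and compounds for 10 min at room temperature. NKH477 (200nM) was then added for 30 min. cAMP was read by HTRF.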

[20] = molecular target: D(2) dopamine receptor (Homo sapiens) (UniProt P14416); assay: Dopamine D2 receptor (DRD2) small molecule antagonists, cell-based qHTS assay (AID 1963595; active = well fitted inhibition curve with a large enough effect in the signal ratio in the repeat runs, with a control signal flat; the % refers to the signal ratio)
Outline: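 HEK293 cells stably expressing DRD2, preincubated with 0.1 mM Ro20-1724 and compounds 10 min, were stimulated with 200 nM NKH477 plus 12 nM quinpirole for 30 min at room temperature; cAMP measured by HTRF (665/620 nm).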

Measured: Potency

Sequence of Gonadotropin-releasing hormone receptor (Homo sapiens) (P30968 whole entry, looked up): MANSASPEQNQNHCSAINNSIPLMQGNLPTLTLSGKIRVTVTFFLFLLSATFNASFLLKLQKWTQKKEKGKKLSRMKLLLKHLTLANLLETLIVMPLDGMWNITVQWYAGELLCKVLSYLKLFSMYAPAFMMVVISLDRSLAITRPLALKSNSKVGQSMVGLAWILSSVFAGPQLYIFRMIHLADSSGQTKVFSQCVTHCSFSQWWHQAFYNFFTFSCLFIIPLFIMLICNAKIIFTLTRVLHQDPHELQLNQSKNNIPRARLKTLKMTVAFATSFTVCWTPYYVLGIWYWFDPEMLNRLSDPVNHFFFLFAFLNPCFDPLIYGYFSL
Sequence of KiSS-1 receptor (Homo sapiens) (Q969F8 whole entry, looked up): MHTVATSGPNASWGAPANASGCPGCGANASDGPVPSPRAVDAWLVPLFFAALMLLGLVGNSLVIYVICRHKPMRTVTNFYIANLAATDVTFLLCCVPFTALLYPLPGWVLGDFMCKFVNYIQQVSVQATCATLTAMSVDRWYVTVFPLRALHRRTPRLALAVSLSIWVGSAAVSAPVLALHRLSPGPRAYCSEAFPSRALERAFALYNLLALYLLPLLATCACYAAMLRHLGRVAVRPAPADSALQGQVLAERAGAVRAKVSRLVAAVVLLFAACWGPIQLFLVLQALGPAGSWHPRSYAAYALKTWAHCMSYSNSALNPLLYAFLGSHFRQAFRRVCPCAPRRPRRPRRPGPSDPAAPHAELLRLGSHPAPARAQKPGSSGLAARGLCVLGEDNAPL
Sequence of D(2) dopamine receptor (Homo sapiens) (P14416 whole entry, looked up): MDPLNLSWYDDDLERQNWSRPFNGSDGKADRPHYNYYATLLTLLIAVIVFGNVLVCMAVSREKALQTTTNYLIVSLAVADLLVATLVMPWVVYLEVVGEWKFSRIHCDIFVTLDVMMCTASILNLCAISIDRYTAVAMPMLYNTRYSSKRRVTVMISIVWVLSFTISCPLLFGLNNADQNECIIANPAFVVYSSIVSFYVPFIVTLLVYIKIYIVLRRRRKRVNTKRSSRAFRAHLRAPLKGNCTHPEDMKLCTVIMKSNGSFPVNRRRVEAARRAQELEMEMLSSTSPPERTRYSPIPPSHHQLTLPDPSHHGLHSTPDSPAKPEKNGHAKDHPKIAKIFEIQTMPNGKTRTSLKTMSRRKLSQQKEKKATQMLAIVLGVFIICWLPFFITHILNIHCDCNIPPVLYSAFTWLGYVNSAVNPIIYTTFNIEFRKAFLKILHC
Sequence of 5-hydroxytryptamine receptor 2A (Homo sapiens) (P28223 whole entry, looked up): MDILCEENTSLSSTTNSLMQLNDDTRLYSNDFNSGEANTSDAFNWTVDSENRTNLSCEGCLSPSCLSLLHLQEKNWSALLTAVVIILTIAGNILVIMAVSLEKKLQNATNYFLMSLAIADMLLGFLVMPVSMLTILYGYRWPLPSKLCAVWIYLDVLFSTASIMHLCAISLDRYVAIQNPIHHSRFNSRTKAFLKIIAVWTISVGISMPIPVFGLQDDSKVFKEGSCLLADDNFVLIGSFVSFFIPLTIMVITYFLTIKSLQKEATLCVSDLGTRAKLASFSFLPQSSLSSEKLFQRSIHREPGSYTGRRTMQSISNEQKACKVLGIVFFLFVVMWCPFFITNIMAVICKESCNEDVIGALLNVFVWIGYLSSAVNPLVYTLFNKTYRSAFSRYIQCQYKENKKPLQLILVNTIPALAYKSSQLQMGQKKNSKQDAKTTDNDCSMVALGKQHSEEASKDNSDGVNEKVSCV
Sequence of Muscarinic acetylcholine receptor M1 (Homo sapiens) (P11229 whole entry, looked up): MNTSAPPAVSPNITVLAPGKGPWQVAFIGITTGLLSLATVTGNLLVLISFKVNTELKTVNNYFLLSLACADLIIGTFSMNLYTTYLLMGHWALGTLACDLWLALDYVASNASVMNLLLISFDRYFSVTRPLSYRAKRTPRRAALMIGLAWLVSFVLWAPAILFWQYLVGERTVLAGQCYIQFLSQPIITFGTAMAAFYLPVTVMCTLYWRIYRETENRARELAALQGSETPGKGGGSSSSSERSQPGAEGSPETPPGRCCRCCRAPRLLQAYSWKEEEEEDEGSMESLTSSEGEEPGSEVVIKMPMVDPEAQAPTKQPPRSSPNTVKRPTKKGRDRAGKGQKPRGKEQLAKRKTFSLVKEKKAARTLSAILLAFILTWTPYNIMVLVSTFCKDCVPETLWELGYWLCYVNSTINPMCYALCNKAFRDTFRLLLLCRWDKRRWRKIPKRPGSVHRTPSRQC
Sequence of Beta-2 adrenergic receptor (Homo sapiens) (P07550 whole entry, looked up): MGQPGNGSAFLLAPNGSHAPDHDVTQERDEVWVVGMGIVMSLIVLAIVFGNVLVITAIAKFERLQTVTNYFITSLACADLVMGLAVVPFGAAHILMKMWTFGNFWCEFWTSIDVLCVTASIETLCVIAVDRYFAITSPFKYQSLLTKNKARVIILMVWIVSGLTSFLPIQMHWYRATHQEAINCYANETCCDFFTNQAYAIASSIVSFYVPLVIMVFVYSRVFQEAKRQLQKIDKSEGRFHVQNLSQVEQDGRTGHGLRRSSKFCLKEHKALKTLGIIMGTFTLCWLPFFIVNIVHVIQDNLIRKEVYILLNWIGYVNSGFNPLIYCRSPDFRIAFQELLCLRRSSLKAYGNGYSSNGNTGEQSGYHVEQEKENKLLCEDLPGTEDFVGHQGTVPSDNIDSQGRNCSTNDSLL

O=[N+]([O-])c1ccccc1C(F)(F)F
inactive: all assays above

Cc1cc(C)c(C)cc1C
inactive: all assays above

C=C(C)C1CC=C(C)CC1 (stereo not given)
inactive: all assays above

CC1(C)O[C@@H]2[C@@H](CO[C@@]3(COS(N)(=O)=O)OC(C)(C)O[C@@H]23)O1
inactive: all assays above

CCCCNS(=O)(=O)c1ccccc1
inactive: all assays above

COc1ccccc1[N+](=O)[O-]
inactive: all assays above

CC(C)OP(=O)(CP(=O)(OC(C)C)OC(C)C)OC(C)C
inactive: all assays above
